From PubChem BioAssay (EPA / NIEHS)
Records with an inconclusive call do not appear. The source made the active and inactive calls. Rule for the calls: active = hit-call score of the fitted dose curve at least 0.9, where 1 is the maximum; inconclusive = response in the unintended direction; inactive = score below 0.9.

Experiment: Tanguay_ZF_120hpf_PIG_legacy: (Legacy) Oregon State University Tanguay Lab 120 Hour Post-fertilization zebrafish Assay for Pigmentation Malformation (AID 2283650);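 note: dechorionated Tropical 5D zebrafish embryos exposed singly from 6 to 120 hpf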
Protocol: Tanguay_ZF_120hpf_legacy is a whole embryo, multiplexed endpoint assay using zebrafish larvae exposed for 120 hours post fertilization on a 96-well plate.Tanguay_ZF_120hpf_PIG_legacy is one of one assay component(s) measured or calculated from the Tanguay_ZF_120hpf_legacy assay. It is designed to make measurements of zebrafish development as detected with brightfield microscopy of developing zebrafish embryos.Data from the assay component Tanguay_ZF_120hpf_PIG_legacy was analyzed into 1 assay endpoints. This assay endpoint, Tanguay_ZF_120hpf_PIG_legacy, was analyzed in the positive analysis fitting direction relative to DMSO as the negative control and baseline of activity. Using a type of morphology reporter, gain-of-signal activity can be used to understand changes in developmentals as they relate to the whole embryo. To generalize the intended target to other relatable targets, this assay endpoint is annotated to the zebrafish development intended target family, where the subfamily is embryonic pigmentation.
Zebrafish husbandry: Tropical 5D wild-type adult zebrafish were housed in at an approximate density of 1000 per 100 gallon tank at the Sinnhuber Aquatic Research Laboratory, Oregon State University, Corvallis, OR. Each tank was kept at standard laboratory conditions of 28C on a 14-h light/10-h dark photoperiod in fish water consisting of reverse osmosis water supplemented with a commercially available salt (Instant Ocean). Spawning funnels were placed into the tanks the night prior, and embryos were collected and staged. To increase bioavailability, the chorion was enzymatically removed using pronase (63.6mg/ml, >/= 3.5U/mg, Sigma-Aldrich: P5147) at 4 hours post fertilization (hpf) using a custom automated dechorionator.Chemical exposures: Six hpf dechorionated embryos were placed 1 embryo per well in a 96-well plate prefilled with 90 ul of EM using automated embryo placement systems (AEPS). Ten microliters of each row of dilution plate 2 was added to 2 exposure plates. The final DMSO concentration used was 0.64% (vol/vol). Thirty-two embryos were also exposed to 5uM trimethyltin chloride (positive control). Plates were sealed to prevent evaporation and foil covered to reduce light exposure and kept in a 28C incubator. Embryos were statically exposed until 120 hpf. At 24 hpf, embryos were assessed for photomotor response using a custom photomotor response analysis tool (PRAT) and for developmental toxicity endpoints (MO24: mortality at 24 hpf, DP: developmental progression, SM: spontaneous movement, and NC: notochord distortion). At 120 hpf, locomotor activity was measured using Viewpoint Zebralab and assessed for 18 endpoints. Zebrafish acquisition and analysis program (ZAAP), a custom program designed to inventory, acquire, and manage zebrafish data, was used to collect developmental endpoints as either present or absent (i.e., binary responses were recorded). If mortality occurred for an embryo (at either 24 or 120 hpf), the non-mortality endpoints were not measured.

SMILES | AC50 | outcome
CCCCNC(=O)n1c(NC(=O)OC)nc2ccccc21 | 27.9 µM (active) | –
CCCCNC(=O)OCC#CI | – | inactive
O=C(O)COc1nc(Cl)c(Cl)cc1Cl | – | inactive
CNC(=S)S | – | inactive
CCNc1nc(Cl)nc(NC(C)C)n1 | – | inactive
CCCC1COC(Cn2cncn2)(c2ccc(Cl)cc2Cl)O1 (stereo not given) | – | inactive
Fc1ccc(Oc2ccnc3cc(Cl)cc(Cl)c23)cc1 | – | inactive
CC1=C(C(=O)Nc2ccccc2)SCCO1 | – | inactive
CON(C)C(=O)Nc1ccc(Cl)c(Cl)c1 | – | inactive
N#Cc1nn(-c2c(Cl)cc(C(F)(F)F)cc2Cl)c(N)c1S(=O)C(F)(F)F (stereo not given) | – | inactive
O=C(Nc1ccccc1)Nc1ccnc(Cl)c1 | – | inactive
CO/C=C(/C(=O)OC)c1ccccc1Oc1cc(Oc2ccccc2C#N)ncn1 | – | inactive
C=CCC1=C(C)C(OC(=O)C2C(C=C(C)C)C2(C)C)CC1=O (stereo not given) | – | inactive
COC(=O)c1ccccc1C(=O)OC | – | inactive
CCCN(CCC)c1c([N+](=O)[O-])cc(S(N)(=O)=O)cc1[N+](=O)[O-] | – | inactive
CCc1nn(C)c(C(=O)NCc2ccc(C(C)(C)C)cc2)c1Cl | – | inactive
COP(=S)(OC)Oc1nc(Cl)c(Cl)cc1Cl | – | inactive
CC(Oc1ccc(Cl)cc1Cl)C(=O)O (stereo not given) | – | inactive
Oc1ccccc1-c1ccccc1 | – | inactive
COC(=O)N(OC)c1ccccc1COc1ccn(-c2ccc(Cl)cc2)n1 | – | inactive

SMILES | AC50 | outcome
CN(C)C(=S)SSC(=S)N(C)C | – | inactive
CC(C)C1(C)N=C(c2nc3ccccc3cc2C(=O)O)NC1=O (stereo not given) | – | inactive
COC(=O)C(C)Oc1ccc(Oc2ccc(Cl)cc2Cl)cc1 (stereo not given) | – | inactive
C=CC1(C)OC(=O)N(c2cc(Cl)cc(Cl)c2)C1=O (stereo not given) | – | inactive
CCCCOC(=O)c1ccccc1C(=O)OCCCC | – | inactive
Cc1c(F)c(F)c(COC(=O)C2C(/C=C(\Cl)C(F)(F)F)C2(C)C)c(F)c1F (stereo not given) | 3.42 µM (active) | –
N#CC(CCc1ccc(Cl)cc1)(Cn1cncn1)c1ccccc1 (stereo not given) | – | inactive
CNC(=O)ON=CC(C)(C)SC | – | inactive
COc1nc(NC(C)C)nc(NC(C)C)n1 | – | inactive
Cc1cc(Cl)ccc1OCC(=O)O | – | inactive
C#CCOS(=O)OC1CCCCC1Oc1ccc(C(C)(C)C)cc1 (stereo not given) | – | inactive
CCCCC(CC)COC(=O)c1ccccc1C(=O)OCC(CC)CCCC (stereo not given) | – | inactive
CS/C(C)=N/OC(=O)N(C)SN(C)C(=O)O/N=C(\C)SC | – | inactive
COC(=O)C=C(C)OP(=O)(OC)OC | – | inactive
CCOP(=S)(OCC)SCn1c(=O)oc2cc(Cl)ccc21 | – | inactive
OC(c1ccc(Cl)cc1)(c1cncnc1)c1ccccc1Cl (stereo not given) | – | inactive
CCOC(=O)C(Cl)Cc1cc(-n2nc(C)n(C(F)F)c2=O)c(F)cc1Cl (stereo not given) | 1.88 µM (active) | –
CCON=C(CC)C1=C(O)CC(c2c(C)cc(C)cc2C)CC1=O (stereo not given) | – | inactive
Cc1ccc(-c2c(Cl)nc(C#N)n2S(=O)(=O)N(C)C)cc1 | – | inactive
C=CCC1=C(C)[C@@H](OC(=O)[C@@H]2[C@@H](C=C(C)C)C2(C)C)CC1=O | – | inactive
